The list is not random: actives were taken first. Their share in the collection is about 19%.
HT1080 IDH1KD tx = kills HT-1080 cells with IDH1 knockdown; HT-1080 IDH1 knockdown viability, ATP luminescence, 48 h; Potency, µM (doses to about 46.1 µM), hits mostly cytotoxic; 2% of 360,000 active
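After a 2 h attachment period, IDH1KD HT-1080 cells took pin-transferred compound for 48 h at 37 °C; ATP-based luminescence after 10 min room-temperature reagent incubation reported viability.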
HT1080NT lethal = kills 2HG-producing HT-1080-NT fibrosarcoma cells; HT-1080-NT fibrosarcoma viability, CellTiter-Glo ATP luminescence, 48 h; Potency, µM (series often up to 46.1 µM), usual class: cytotoxic; 1.6% of 360,000 active; AID 686970;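 note: NT is the 2HG producing partner of a matched IDH1 knockdown line; nearly all actives have a fitted effect of over 55% in size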
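Viability by CellTiter-Glo luminescence after 48 h compound exposure at 37C of HT-1080-NT cells (750/well, RPMI, 5% FBS). % activity scaled between DMSO wells and medium-only wells, then curve-fitted and categorized by curve class.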
IL1B secr inh = inflammasome signaling inhibition, IL-1 beta readout | THP-1 LPS/ATP IL-1B secretion, AlphaLISA, 16 h; hits give low values | activity change, % at 57.5 µM | 4.7% of 360,000 active | AID 743279; in the data active = activity change below about -50%; inconclusive = mostly about -30% to -49%
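Secreted IL-1B measured by AlphaLISA bead assay after 16 h compound exposure of THP-1 cells; compounds (final up to 57.5 uM) added 1 h before LPS (250 ng/mL) and ATP (1.25 mM) stimulation; lower signal means less secretion.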
DT40 TDP1 no CPT = qHTS for Inhibitors of human tyrosyl-DNA phosphodiesterase 1 (TDP1): qHTS in cells in absence of CPT; DT40 Tdp1-/- hTDP1 cells, no CPT, ATP luminescence, 48 h; Potency, µM (top dose mostly 46.2 µM), actives largely listed as inhibitors; 15% of 420,000 active; note: nearly all actives have a fitted effect of over 55% in size
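Luminescent ATP content (CellTiter-Glo) served as the growth readout. Knockout chicken DT40 cells expressing human TDP1 were exposed to compounds without camptothecin for a minimum 48 hr at 37 °C.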
DT40 TDP1 CPT = growth inhibition of DT40 Tdp1-/-;hTDP1 cells with camptothecin (screen for TDP1 inhibitors); Potency, µM (series often up to 46.2 µM), usual class: inhibitors; chicken DT40 Tdp1-/-;hTDP1 cells + 20 nM CPT, ATP luminescence, 48 h; 12% of 420,000 active; note: nearly all actives have a fitted effect of over 55% in size
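Chicken DT40 Tdp1-/- cells stably complemented with human TDP1 were seeded at 400 cells/well in medium containing 20 nM camptothecin, exposed to pin-transferred compounds, and grown at 37 °C for at least 48 hr. Viability was read as ATP luminescence.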
Large screens that a line does not name were inactive. Unless noted, calls come from the whole dose curve; as a rule, active = well fitted curve in the direction sought with a large enough effect; inconclusive = small, poorly fitted or top-dose-only effect, or another doubt; inactive = no such curve, though single readings can be large; an effect the other way counts as inactive or inconclusive.

CSc1ccccc1OCc1cc(C(=O)N(Cc2nccn2C)C(C)C)no1	DT40 TDP1 no CPT inconclusive, DT40 TDP1 CPT 18µM
CCCCCc1ccc(CC(=O)Nn2c(C)nc3ccccc3c2=O)cc1	HT1080NT lethal inconclusive, DT40 TDP1 CPT inconclusive
O=C1C2ON(c3ccc(Cl)cc3)C(c3ccco3)C2C(=O)N1c1ccccc1 (centres undefined)	none
COCCNC(=O)C1(C)CCCN(Cc2csc(-c3ccc(Cl)cc3)n2)C1 (centres undefined)	DT40 TDP1 no CPT 13µM, DT40 TDP1 CPT 12µM
Cc1sc2c(c1C)c(=O)n(-c1cccc(C(F)(F)F)c1)c(=O)n2Cc1ccccc1C#N	none (no result: HT1080 IDH1KD tx, HT1080NT lethal, IL1B secr inh)
CCCCn1nnnc1C(c1ccnc2ccccc12)N1CCN(C/C=C/c2ccccc2)CC1 (centres undefined)	HT1080NT lethal inconclusive, DT40 TDP1 no CPT 20.6µM, DT40 TDP1 CPT 20.6µM
CC(=O)c1sc(NCCOc2ccc(C)cc2)nc1C	DT40 TDP1 no CPT 15µM, DT40 TDP1 CPT inconclusive
CCOC(=O)/C=c1\s/c(=C\c2ccc(C)cc2)c(=O)n1CC(=O)NCc1ccco1	DT40 TDP1 no CPT inconclusive, DT40 TDP1 CPT 16µM
Cc1ccc2scc(CN3CCCC3)c2c1	none
CNC(=O)c1sccc1SCc1c(Cl)cccc1Cl	DT40 TDP1 no CPT inconclusive, DT40 TDP1 CPT inconclusive
CC1CC(C)CN(C(=O)C(C)N2CCN(S(=O)(=O)c3ccc(Br)s3)CC2)C1 (centres undefined)	IL1B secr inh -59, DT40 TDP1 no CPT inconclusive, DT40 TDP1 CPT inconclusive
Cc1c(C(C)NC(=O)c2cc(COc3cccc4cnccc34)on2)cnn1C (centres undefined)	DT40 TDP1 no CPT 13µM, DT40 TDP1 CPT 23.1µM
CC(C)c1ccc(CNc2cc(N3CCCC3)ccc2[N+](=O)[O-])cc1	HT1080NT lethal inconclusive, IL1B secr inh inconclusive, DT40 TDP1 no CPT inconclusive, DT40 TDP1 CPT 18µM
CO[C@H]1[C@H](NC(=O)c2cccs2)c2ccccc2C12CCN(Cc1cccn1-c1cccnc1)CC2	none (no result: HT1080 IDH1KD tx, HT1080NT lethal, IL1B secr inh)
O=C1C=CC(=Nc2ccc(F)cc2)O1	HT1080 IDH1KD tx inconclusive, HT1080NT lethal inconclusive, IL1B secr inh -51, DT40 TDP1 no CPT 4.6µM, DT40 TDP1 CPT 2.3µM
CC(=O)Nc1ccc(S(=O)(=O)NCC(=O)OCC(=O)NCCc2ccccc2)cc1	none
CCCC(=O)N1CCCC(c2cc(C(=O)Nc3ccc4c(c3)OCO4)no2)C1 (centres undefined)	none
O=C(NCC(c1ccc(F)cc1)N1CCOCC1)c1ccc(OCc2ccccc2)cc1 (centres undefined)	DT40 TDP1 no CPT 20.6µM, DT40 TDP1 CPT 18.4µM
CCOC(=O)c1sc2ccccc2c1S(=O)(=O)Nc1ccc(CC)cc1	DT40 TDP1 no CPT 23µM, DT40 TDP1 CPT inconclusive (no result: HT1080 IDH1KD tx, HT1080NT lethal, IL1B secr inh)
COc1ccc(-c2nnc(N3CCC(C)CC3)c3ccccc23)cc1	DT40 TDP1 no CPT 16µM, DT40 TDP1 CPT inconclusive
CCOC(=O)C(C)Sc1nnc2ccc3ccccc3n12 (centres undefined)	DT40 TDP1 no CPT inconclusive (no result: HT1080 IDH1KD tx, HT1080NT lethal, IL1B secr inh)
CC(C)(O)CC[C@@H](O)[C@](C)(O)[C@H]1CC[C@@]2(O)C3=CC(=O)[C@@H]4C[C@@H](O)[C@@H](O)C[C@]4(C)C3CC[C@]12C (some centres undefined)	none
CN(C)CCCNc1ncnc2sc(-c3ccccc3)cc12	IL1B secr inh -76, DT40 TDP1 no CPT 16µM, DT40 TDP1 CPT inconclusive
OC(c1ccc2ccccc2c1)c1ncc(-c2ccc(C(F)(F)F)cc2)[nH]1 (centres undefined)	HT1080 IDH1KD tx inconclusive, HT1080NT lethal inconclusive, DT40 TDP1 no CPT inconclusive, DT40 TDP1 CPT inconclusive
COc1ccc(-c2nc3ccc(C)cn3c2Cc2ccsc2)cc1OC	HT1080 IDH1KD tx inconclusive, HT1080NT lethal inconclusive, DT40 TDP1 no CPT 7.3µM, DT40 TDP1 CPT 8.2µM
CC(NC(=O)C1CCN(c2nnc(-n3cccc3)s2)CC1)C12CC3CC(CC(C3)C1)C2 (centres undefined)	DT40 TDP1 no CPT 15µM, DT40 TDP1 CPT 16µM
O=C(N/N=C1/CC2CCC1C2)c1cc2ccccc2cc1O (centres undefined)	HT1080 IDH1KD tx inconclusive, HT1080NT lethal inconclusive, DT40 TDP1 no CPT 20.6µM, DT40 TDP1 CPT 23.1µM
Cc1ccc(C(=O)NCCc2ccc(S(N)(=O)=O)cc2)cc1-n1cnc2cccnc21	none (no result: HT1080 IDH1KD tx, HT1080NT lethal, IL1B secr inh)
CCCCN1C(=O)N(c2ccccc2Cl)C(C)(O)CC1(C)C (centres undefined)	DT40 TDP1 no CPT inconclusive
COc1ccc(NC(=O)COc2ccccc2C(N)=O)cc1S(=O)(=O)N1CCCCC1	DT40 TDP1 no CPT inconclusive
CC1=C(C(=O)N(C)C)CC(CC(=O)NCc2cccc3ccccc23)C(=O)N1Cc1ccccc1 (centres undefined)	DT40 TDP1 no CPT inconclusive, DT40 TDP1 CPT inconclusive
O=C1c2cccc3c(N4CCCCC4)ccc(c23)C(=O)N1c1cccc(O)c1	HT1080 IDH1KD tx inconclusive, IL1B secr inh -67.7, DT40 TDP1 no CPT inconclusive, DT40 TDP1 CPT inconclusive
COc1ccc(CN(C)CCCn2cnc3c(OC)ncnc32)cc1OC	none
NC(=O)CC(NC(=O)c1ccc(Br)cc1)c1ccc(NCc2ccc(F)c(F)c2)c([N+](=O)[O-])c1 (centres undefined)	none
CCCCOc1cccc(C(=O)Nc2ccc(NC(=O)c3cccs3)cc2)c1	HT1080 IDH1KD tx 14.6µM, HT1080NT lethal 20.6µM, DT40 TDP1 no CPT inconclusive, DT40 TDP1 CPT 14.6µM
COc1ccc(C)cc1NC(=O)CSc1nnc(-c2cc(C)[nH]n2)n1N	none
COc1ccccc1N1CCN(S(=O)(=O)CCNC(=O)c2cc(OC)c(OC)c(OC)c2)CC1	HT1080 IDH1KD tx inconclusive, HT1080NT lethal inconclusive, DT40 TDP1 no CPT inconclusive, DT40 TDP1 CPT inconclusive
O=C1CC2c3ccccc3C1C1C(=O)N(Cc3ccccc3)C(=O)C21 (centres undefined)	none
COCC(C)OC(=O)C(C#N)c1nc2ccccc2nc1N1CCN(Cc2ccccc2)CC1 (centres undefined)	IL1B secr inh -56, DT40 TDP1 no CPT inconclusive, DT40 TDP1 CPT inconclusive
CC[C@@H](C)CCCCC(=O)N[C@@H](CCNCS(=O)(=O)O)C(=O)N[C@H](C(=O)N[C@@H](CCNCS(=O)(=O)O)C(=O)N[C@H]1CCNC(=O)[C@H]([C@@H](C)O)NC(=O)[C@H](CCNCS(=O)(=O)O)NC(=O)[C@H](CCNCS(=O)(=O)O)NC(=O)[C@H](CC(C)C)NC(=O)[C@@H](CC(C)C)NC(=O)[C@H](CCNCS(=O)(=O)O)NC1=O)[C@@H](C)O	DT40 TDP1 no CPT 9.44µM, DT40 TDP1 CPT inconclusive (no result: HT1080 IDH1KD tx, HT1080NT lethal, IL1B secr inh)
Cc1ccc(C2C(=O)N(C3CCCCCC3)CC(=O)N2C(C)C)cc1 (centres undefined)	DT40 TDP1 no CPT 25.9µM, DT40 TDP1 CPT inconclusive (no result: HT1080 IDH1KD tx, HT1080NT lethal, IL1B secr inh)
CN(Cc1ccccc1)C(=O)[C@@H]1CCCN1C(=O)[C@@H]1CCCN1C(=O)c1ccccc1	none
Cc1ccc(CSC2=Nc3ccccc3C3=NC(CCC(=O)N4CCN(c5ccccc5)CC4)C(=O)N23)cc1 (centres undefined)	DT40 TDP1 no CPT 21µM, DT40 TDP1 CPT 21µM (no result: HT1080 IDH1KD tx, HT1080NT lethal, IL1B secr inh)
CCCCCCCCN1C(=O)[C@H](CC(=O)NCc2ccc(C)o2)C[C@@]2(C(=O)OC)CC(C)(C)CC=C12	HT1080 IDH1KD tx inconclusive, HT1080NT lethal inconclusive, IL1B secr inh -71, DT40 TDP1 no CPT 8.2µM, DT40 TDP1 CPT 12µM
Cc1cc(C)cc(NC(=O)/C=C/c2ccc([N+](=O)[O-])s2)c1	HT1080 IDH1KD tx inconclusive, HT1080NT lethal inconclusive, IL1B secr inh -102, DT40 TDP1 no CPT 1.2µM, DT40 TDP1 CPT inconclusive
COc1ccccc1CNC(=O)CCCn1c(=O)c2cccn2c2ccccc21	DT40 TDP1 no CPT 29µM, DT40 TDP1 CPT inconclusive (no result: HT1080 IDH1KD tx, HT1080NT lethal, IL1B secr inh)

Source: PubChem
